Assay [1] in a line: qHTS of pediatric cancer cell lines to identify multiple opportunities for drug repurposing: Confirmatory screen for A673 cells (AID 1347110).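 Note: cells exposed to compound for 48 h before the viability read; nearly all actives have a fitted effect of over 65% in size.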 A digest of the protocol:
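Concentration-response curves came straight from titrations: 11 points (0.78 nM to 46 µM) for MIPE and several concentrations (0.59 nM to 46 µM) for NPC in primary, 11 points in follow-up. Readout: ATP luminescence at 48 h.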
For orientation: Quantitative high-throughput screening tests each substance at several concentrations.

Assay [2] can be described thus: qHTS of pediatric cancer cell lines to identify multiple opportunities for drug repurposing: Confirmatory screen for SK-N-MC cells (AID 1347111).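 Note: cells exposed to compound for 48 h before the readout; nearly all actives have a fitted effect of over 70% in size.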 A digest of the protocol:
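Metabolically active cells were quantified by ATP-dependent luminescence (CellTiter-Glo, 15 min at room temperature) following 48 h treatment. Cells had been plated at 500-1,000 per well and settled for 5 h beforehand.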

Assay [3] can be described thus: qHTS of pediatric cancer cell lines to identify multiple opportunities for drug repurposing: Confirmatory screen for BT-12 cells (AID 1347112). Note: nearly all actives have a fitted effect of over 55% in size. A digest of the protocol: (§1)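 Cells (500-1,000/well) in growth media were settled 5 h at 37 degrees C, then given compounds for 48 h. Viability was read as CellTiter-Glo luminescence. Primary runs used MIPE at 11 points (0.78 nM-46 µM) and NPC at 8 points (0.59 nM-46 µM); follow-ups used 11 points.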

Assay [4] is described as follows: qHTS of pediatric cancer cell lines to identify multiple opportunities for drug repurposing: Confirmatory screen for DAOY cells (AID 1347114). Note: nearly all actives have a fitted effect of over 65% in size. A digest of the protocol: (§2)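 Viability measured as metabolically active cells via CellTiter-Glo luminescence following 48 hours of compound exposure, 11-point dilutions in confirmatory testing. 500-1,000 cells/well plated 5 hours before dosing; controls were DMSO and 2.3 µM bortezomib.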

Assay [5] in a line: qHTS of pediatric cancer cell lines to identify multiple opportunities for drug repurposing: Confirmatory screen for NB-EBc1 cells (AID 1347115).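 Note: cells exposed to compound for 48 h before the viability read; nearly all actives have a fitted effect of over 45% in size.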 In outline:
as §1

A short description of assay [6]: qHTS of pediatric cancer cell lines to identify multiple opportunities for drug repurposing: Confirmatory screen for BT-37 cells (AID 1347117). Note: nearly all actives have a fitted effect of over 55% in size. A digest of the protocol: as §1
Assay [7] in a line: qHTS of pediatric cancer cell lines to identify multiple opportunities for drug repurposing: Confirmatory screen for TC32 cells (AID 1347118).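 Note: cells exposed to compound for 48 h before the read; nearly all actives have a fitted effect of over 65% in size.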 In outline: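 TC32 cells, 500-1,000/well in growth medium, compound-treated 48 h at 37 °C; viability from CellTiter-Glo luminescence. Primary screen: MIPE 11-point (0.78 nM–46 µM final), NPC 8-point (0.59 nM–46 µM final); confirmatory at 11-point dilutions.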

A short description of assay [8]: qHTS of pediatric cancer cell lines to identify multiple opportunities for drug repurposing: Confirmatory screen for MG 63 (6-TG R) cells (AID 1347119). Note: nearly all actives have a fitted effect of over 55% in size. A digest of the protocol:
as §1

A short description of assay [9]: qHTS of pediatric cancer cell lines to identify multiple opportunities for drug repurposing: Confirmatory screen for control Hh wild type fibroblast cells (AID 1347121). Note: nearly all actives have a fitted effect of over 70% in size. In outline:
as §1

A short description of assay [10]: qHTS of pediatric cancer cell lines to identify multiple opportunities for drug repurposing: Confirmatory screen for SJ-GBM2 cells (AID 1347116). Note: nearly all actives have a fitted effect of over 60% in size. In outline:
as §2

16 compounds from PubChem BioAssay (NCATS) can be followed below.

Values joined by “and” are separate entries in the source; they are usually repeats but may differ in a detail not shown here. Equal values may be shown once. Records with an inconclusive call do not appear. Active and inactive are the calls of the source. Calls come from the whole dose curve; as a rule, active = well fitted curve in the direction sought with a large enough effect; inconclusive = small, poorly fitted or top-dose-only effect, or another doubt; inactive = no such curve, though single readings can be large; an effect the other way counts as inactive or inconclusive. Non-standard residues stand in square brackets, D forms with d. Residues, ends and D or L forms follow the SMILES beside them. *: point of attachment. Sta = CC(C)C[C@H](N)[C@@H](O)CC(=O)O; Isovaleryl = CC(C)CC(=O)*
Potency is the fitted concentration of half-maximal effect.

For the compound `CCN(CCO)CCCC(C)Nc1ccnc2cc(Cl)ccc12` (stereo unspecified), the Potency result in assay [1], in assay [2], in [3], in assay [4], in assay [5] and in [6] was “inactive” each time. Further, the Potency result in assay [7], in [8] and in assay [9] was “inactive” in each case.
With `CN(C)c1ccc(O)c2c1C[C@H]1C[C@H]3[C@H](N(C)C)C(=O)C(C(N)=O)=C(O)[C@@]3(O)C(=O)C1=C2O`, the Potency entry in assay [1], in [3], in assay [5], in [10], in assay [6] and in assay [9] was “inactive” each time. Further, the Potency in assay [7] was 5.85 µM (active).
With `Nc1nc(Cl)nc2c1ncn2[C@H]1C[C@H](O)[C@@H](CO)O1`, the Potency in assay [1] was 3.69 µM (active); in assay [2], 6.57 µM (active); in [6], 208 nM (active); in assay [7] it was 0.737 µM (active); in [8], 16.5 µM (active). For the same compound, the Potency entry in assay [3], in assay [4] and in [9] was “inactive” each time.
`CCCCc1ccc2nc(NC(=O)OC)[nH]c2c1`: the Potency in assay [1] is 0.329 µM (active); in assay [2], 0.329 µM (active); in assay [4], 0.185 µM (active); in [5], 1.47 µM (active); in [10] it was 3.29 µM (active); in assay [6], 414 nM (active). Moreover, the figures for the Potency in assay [7] and in assay [8] were 0.293 µM (active) and 0.185 µM (active), respectively.
`CC(C)CC(=O)N[C@H](C(=O)N[C@H](C(=O)N[C@@H](CC(C)C)[C@@H](O)CC(=O)N[C@@H](C)C(=O)N[C@@H](CC(C)C)[C@@H](O)CC(=O)O)C(C)C)C(C)C` (Isovaleryl-VV[Sta]A[Sta]-OH): the Potency was 1.47 µM (active) in assay [1], 5.22 µM (active) in [2] and 5.85 µM (active) in assay [7]. For the same compound, the Potency entry in [4] and in assay [5] was “inactive” throughout.
Turning to `CN(C)c1ccc2nc3ccc(=[N+](C)C)cc-3sc2c1`, the Potency in assay [1] was 8.27 µM (active); in assay [2], 1.17 µM (active); in assay [3], 1.04 µM (active); in assay [4], 4.65 µM (active); in assay [5], 6.57 µM (active); in [10], 1.47 µM (active). The Potency is 928 nM (active) in assay [6], 2.61 µM (active) in [7], 0.928 µM (active) in [8] and 18.5 µM (active) in assay [9].
As to `O=C(CCc1ccc(O)cc1)c1c(O)cc(O)cc1O`, the Potency result in assay [1], in assay [2], in assay [3], in assay [5], in assay [6] and in assay [7] was “inactive” each time. Further, the Potency entry in assay [8] and in assay [9] was “inactive” throughout.
Take `CCCOc1ccc2nc(NC(=O)OC)[nH]c2c1`: the Potency in assay [1] was 1.17 µM (active); in assay [2], 1.31 µM (active); in assay [3], 4.14 µM (active); in [4], 0.928 µM (active); in assay [10], 1.47 µM (active); in assay [6], 1310 nM (active). For the same compound, the Potency in assay [7] is 0.928 µM (active); in assay [8], 1.17 µM (active). Moreover, the Potency entry in [9] is “inactive”.
`Nc1ncn([C@H]2C[C@H](O)[C@@H](CO)O2)c(=O)n1`: the Potency entry in assay [1], in assay [3], in assay [4], in assay [5], in assay [10] and in [8] was “inactive” in each case. Moreover, the Potency entry in [9] is “inactive”.
As for `Clc1ccc(C(Cn2ccnc2)OCc2ccsc2Cl)c(Cl)c1` (stereo unspecified), the Potency is 20.8 µM (active) in [1]; 11.7 µM (active) in [2]; 16.5 µM (active) in assay [3]; 7370 nM (active) in assay [6]; 11.7 µM (active) in [7]. For the same compound, the Potency entry in [10] and in assay [9] was “inactive” throughout.
For the compound `Oc1ccc(-c2nc(-c3ccc(F)cc3)c(-c3ccncc3)[nH]2)cc1`, the Potency in assay [1] was 1.17 µM (active); in assay [2] it was 1.17 µM (active); in [3], 11.7 µM (active); in assay [5], 5.22 µM (active); in assay [10], 2.33 µM (active); in [6] it was 737 nM (active). For the same compound, the Potency is 0.737 µM (active) in [7] and 14.7 µM (active) in [8]. For the same compound, the Potency entry in assay [4] and in [9] was “inactive” in each case.
For the compound `CS(=O)(=O)OCCCCOS(C)(=O)=O`, in [1], the Potency is 16.5 µM (active). Moreover, the Potency result in [3], in [4], in assay [5], in assay [8] and in [9] was “inactive” each time.
Regarding `CC[C@]1(O)C[C@H]2CN(CCc3c([nH]c4ccccc34)[C@@](C(=O)OC)(c3cc4c(cc3OC)N(C=O)[C@H]3[C@@](O)(C(=O)OC)[C@H](OC(C)=O)[C@]5(CC)C=CCN6CC[C@]43[C@@H]65)C2)C1`, the Potency is 14.7 nM (active) and 18.5 nM (active) in assay [1]; 23.3 nM (active) and 104 nM (active) in assay [2]; 36.9 nM (active) and 208 nM (active) in assay [3]; 82.7 nM (active) and 92.8 nM (active) in [4]; 827 nM (active) and 4.14 µM (active) in assay [5]; 0.185 µM (active) in assay [10]. The Potency in assay [6] is 14.7 nM (active) and 131 nM (active); in assay [7] it was 26.1 nM (active) and 117 nM (active); in assay [8], 46.5 nM (active) and 329 nM (active). The Potency result in assay [9] is “inactive”.
Regarding `CCN(CC)CCOc1ccc(Nc2ncc3cc(-c4c(Cl)cccc4Cl)c(=O)n(C)c3n2)cc1`, the Potency is 0.185 µM (active) in [1]; 0.293 µM (active) in assay [2]; 11.7 µM (active) in assay [3]; 1.65 µM (active) in assay [4]; 18.5 µM (active) in assay [5]; 2.33 µM (active) in assay [10]. For the same compound, the Potency in assay [6] is 4650 nM (active); in assay [7], 2.61 µM (active); in assay [8], 0.261 µM (active).
Turning to `CC(S)C(=O)NCC(=O)O` (stereo unspecified), the Potency entry in assay [3], in assay [5], in [6], in [7], in [8] and in assay [9] was “inactive” throughout.
`Cc1nc(Nc2ncc(C(=O)Nc3c(C)cccc3Cl)s2)cc(N2CCN(CCO)CC2)n1`: the Potency in [1] is 20.8 µM (active); in assay [3], 6.57 µM (active); in assay [4] it was 16.5 µM (active). Also, the Potency result in assay [5], in [10], in [7] and in [9] was “inactive” in each case.
